Laboratory results: PubChem BioAssay (NCATS)
The other results are listed elsewhere or left out. Results filed as inconclusive are left out. The source made the active and inactive calls. Calls come from the whole dose curve; as a rule, active = well fitted inhibition curve with a large enough effect; inconclusive = small, poorly fitted or top-dose-only effect; inactive = flat fitted curve, though single readings scatter.

Each molecule was assayed against Fructose-bisphosphate aldolase A (Oryctolagus cuniculus) (UniProt P00883) (assay: qHTS Assay for Inhibitors of Fructose-1,6-bisphosphate Aldolase from Giardia Lamblia: Rabbit FBPA Selectivity (AID 2794; note: nearly all actives have a fitted effect of over 60% in size)). Settings: Rabbit muscle FBPA enzyme inhibition, selectivity counter-screen; series mostly up to 57.5 µM.
Description: NIH Chemical Genomics Center [NCGC]
NIH Molecular Libraries Probe Production centers Network [MLPCN]
Assay Provider: Osnat Herzberg, University of Maryland
The objective of this project is to obtain compounds that inhibit Giardia lamblia growth. G. lamblia is a human pathogen which afflicts impoverished nations; it is the most common cause of outbreaks of diarrhea in the United States. During the course of our study of potential drug targets in Giardia, we have identified the Class II (Zn2+ functions in electrophilic catalysis) fructose-1,6-bisphosphate aldolase (FBPA) as an excellent candidate for drug targeting. FBPA is a key glycolytic pathway enzyme, essential for G. lamblia survival. The human FBPA belongs to the Class I aldolases, which have a different substrate binding site structure and a radically different catalytic mechanism (employing a lysine-Schiff base intermediate). Therefore, affinity-based or mechanism-based inhibitors of the Giardia FBPA are expected not to interfere with the catalytic function of the human FBPA.
A glyceraldehyde-3-phosphate dehydrogenase/triose phosphate isomerase/NAD/arsenate coupled assay was adapted to the 1536-well HTP format for use in the primary screen. This was done by coupling it to a diaphorase/resazurin/resorufin reaction that can be monitored by fluorescence (excitation, 544 nm; emission, 590 nm). Compounds identified in this screen will be further evaluated by coupling the glycerol-3-phosphate/triose phosphate isomerase/NADH assay to a phenazine methosulfate/tetranitroblue tetrazolium color reaction. False positives due to the dehydrogenases and diaphorase inhibition will be eliminated, and selectivity assay will triage inhibitors of mammalian triose phosphate isomerase and the Class I FBPA. G. lamblia FBPA inhibitors identified by the in vitro analyses will be examined for growth inhibition of Giardia trophozoites, and for cytotoxicity in human cells.
This assay addresses whether hits in the primary screen are selective for […] FBPA, by using rabbit FBPA enzyme in the protocol.
Step,Parameter,Value,Description
1,Coupling enzyme reagent,2 uL,glyceraldehyde-3-phosphate
2,Compound,23 nL,3.68 nM-57.5 uM final concentration
3,Time,10 min,RT Incubation
4,Substrate/detection Reagent,2 uL,Substrate + enzyme coupling system + AmpLite Red kit
5,Time,20 min,RT Incubation
6,Detector,525 nm/598 nm (Fluorescence),ViewLux Fluorescence Read (Read 1)
1,Medium-binding black solid-bottom Kalypsys plates. FRD or Kalypsys dispenser.
2,Compound Library (10 mM ,1:5 dilution). Pin-transferred for a [final] range of 3.68 nM-57.5 uM.
4,FRD or Kalypsys dispenser, 2 uL of reaction mixture. Bottle kept at 4C and covered in foil to protect from light.
6,ViewLux Protocol 1194; Excitation filter wheel A (525/20 Pol; BODIPY TMR FP), Emission filter wheel B (598/25 S; BODIPY TMR FP S).
Keywords: Fructose-bisphosphate aldolase, FBPA , Giardia lamblia , Giardia, HTS, Inhibitors

Chain of Fructose-bisphosphate aldolase A (Oryctolagus cuniculus) (P00883 whole entry, looked up): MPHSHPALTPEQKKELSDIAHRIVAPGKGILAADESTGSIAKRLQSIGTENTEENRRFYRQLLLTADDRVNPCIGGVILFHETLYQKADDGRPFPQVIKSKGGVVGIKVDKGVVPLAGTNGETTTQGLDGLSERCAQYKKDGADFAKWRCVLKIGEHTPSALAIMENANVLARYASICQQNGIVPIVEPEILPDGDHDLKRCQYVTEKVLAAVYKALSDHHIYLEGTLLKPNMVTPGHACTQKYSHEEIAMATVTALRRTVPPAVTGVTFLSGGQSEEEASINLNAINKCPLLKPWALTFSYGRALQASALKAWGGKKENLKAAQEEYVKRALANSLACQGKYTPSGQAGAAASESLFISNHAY

Structure (SMILES)	outcome
Cc1cccc(-c2nnc(SCC(=O)O)n2Cc2ccccc2)c1	inactive
C=CCc1cc(C)ccc1OCCCn1ccnc1	inactive
Cc1cccc(C)c1OCCN1CCOCC1	inactive
CCN(CC(=O)NC(=O)NCc1ccccc1)Cc1nc2ccccc2c(=O)[nH]1	inactive
O=[N+]([O-])c1ccc2nc(-c3ccccn3)[nH]c2c1	inactive
COc1ccc(C(=O)NC(=S)N2CCCCC2c2cccnc2)cc1OC (stereo not given)	inactive
CCN1CCc2c(C#N)c(NCc3ccccc3)nc(NCCO)c2C1	inactive
O=C(Nc1ccccc1Cl)O/N=C(/c1ccccc1)c1ccccn1	inactive
Cc1nnc(SCC2=C(C(=O)O)N3C(=O)C(NC(=O)Cn4nc(C)c(Cl)c4C)C3SC2)s1 (stereo not given)	inactive
O=C(O)Cn1c(Cc2ccccc2)nc2ccccc21	inactive
Cc1csc(NC(=O)CN2CCCCCC2)n1	inactive
O=C(Nc1nnc(-c2ccco2)o1)c1ccc(S(=O)(=O)N2CCOCC2)cc1	inactive
Cn1nnc(NC(=S)NC(=O)c2ccccc2)n1	inactive
Cc1cc(C)c2c(=O)[nH]c(SCC(=O)Nc3ccc(Br)cc3)nc2n1	inactive
CC(=O)NC1CCN(CC(=O)Nc2nccs2)CC1	inactive
COc1cc(CN2CCN(Cc3ccc(C)cc3)CC2)c([N+](=O)[O-])cc1OC	inactive
CN1CCN(CCCCOc2ccccc2-c2ccccc2)CC1	inactive
O=C(NC(=S)Nc1ncccn1)c1ccccc1Br	inactive
COc1ccc(OC)c(Nc2nc(-c3ccc(O)c(O)c3)cs2)c1	inactive
CN1C(=O)/C(=C\c2ccc(-c3ccccc3)o2)SC1=S	inactive

Structure (SMILES)	outcome
Cc1ccc(S(=O)(=O)NNC(=S)NC(C)(C)C)cc1	inactive
O=S(=O)(c1ccc(NC(=S)NN=C(C2CC2)C2CC2)cc1)N1CCOCC1	inactive
O=[N+]([O-])c1cc([N+](=O)[O-])c2cccnc2c1O	inactive
Cn1c(=O)[nH]c(=O)c2c1[nH]c(=S)n2Cc1ccccc1	inactive
O=C(N/N=C/c1ccccn1)c1cccnc1	inactive
COCCN(C(=S)Nc1ccccc1OC)C1CCN(C(C)C)CC1	inactive
COc1ccc(Cl)cc1C(=O)NNC(=O)c1nc2nc(C)cc(C)n2n1	inactive
O=c1nc(N/N=C/c2ccco2)cn[nH]1	inactive
Cc1ccc(OCCCCc2c(C)n[nH]c2C)cc1	inactive
CCS(=O)(=O)c1cc([N+](=O)[O-])c(Sc2ccccc2N)s1	inactive
Cc1cc(C)n(-c2ccc(Cl)c(C(=O)O)n2)n1	inactive
COc1ccccc1CN1CCN(Cc2cc(OC)c(OC)cc2OC)CC1	inactive
CC(C)(c1ccccc1)c1ccc(OCCN2CCCC2)cc1	inactive
O=C1CCCN1CCCNC(=S)Nc1ccc(F)c(Cl)c1	inactive
CC1CCCN(S(=O)(=O)c2ccc(C(=O)Nc3nnc(-c4ccncc4)o3)cc2)C1 (stereo not given)	inactive
Oc1[nH]c2ccc(Br)cc2c1N=Nc1nn[nH]n1	inactive
CNC(=S)N/N=C/c1ccc(N2CCOCC2)s1	inactive
COc1ccc(N=Nc2c(-c3ccc(OC)cc3)[nH]oc2=O)cc1	inactive
CCN(CC(=O)Nc1ccc(S(=O)(=O)N2CCCC2)cc1)CC(=O)Nc1cccc(OC)c1	inactive
C=CCNC(=S)/N=c1/ccccn1Cc1ccccc1	inactive
